Results as given in PubChem BioAssay (EPA / NIEHS).
Calls of active or inactive are those of the source. How the source made its calls: active means hit-call score of the fitted dose curve at least 0.9, where 1 is the maximum; inactive means score below 0.9.

Experiments:
Conditions in all cases: mRNA level, 48 h; actives raise or lower the signal
[1] = read-out: matrix metalloproteinase-10 (MMP10), MMP10 (gene 4319); assay: LTEA_HepaRG_MMP10: Life Technologies and Expression Analysis (LTEA) Assay for matrix metalloproteinase-10 (MMP10) using HepaRG (AID 2283517)
Summary of the method: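 In differentiated HepaRG cultures kept in 0.5% DMSO, test chemicals act for 48 h over an eight-point range with a top dose of 100 uM. Expression is then quantified by TaqMan RT-PCR against ACTB, GAPDH and POLR2A.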

MYC, MYC (gene 4609) = assay: LTEA_HepaRG_MYC: Life Technologies and Expression Analysis (LTEA) Assay for MYC using HepaRG (AID 2283518)
Summary of the method: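 Expression changes were scored by TaqMan qRT-PCR with ACTB, GAPDH and POLR2A normalization. Cultures in serum-free induction medium received duplicate 8-point concentration series, highest 100 uM, for 48 h; DMSO (0.5%) served as baseline.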

[2] = read-out: matrix metalloproteinase-3 (MMP3), MMP3 (gene 4314); assay: LTEA_HepaRG_MMP3: Life Technologies and Expression Analysis (LTEA) Assay for matrix metalloproteinase-3 (MMP3) using HepaRG (AID 2283519)
Summary of the method: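 Human liver HepaRG cultures received chemicals (top concentration 100 uM, 0.5% DMSO) for 48 h in duplicate. MMP3 mRNA induction or loss was then assessed via TaqMan qRT-PCR with housekeeping-gene normalisation.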

[3] = read-out: Paternally Expressed 10 (PEG10), PEG10 (gene 23089); assay: LTEA_HepaRG_PEG10: Life Technologies and Expression Analysis (LTEA) Assay for Paternally Expressed 10 (PEG10) using HepaRG (AID 2283520)
Summary of the method: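 qRT-PCR read-out: PEG10 mRNA normalised to three housekeeping genes, fitted bidirectionally against 0.5% DMSO vehicle. HepaRG cells received test chemicals for 48 h in serum-free induction medium, 8 points, top 100 uM, half-log steps.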

[4] = read-out: Nuclear factor NF-kappa-B p105 subunit (Homo sapiens) (UniProt P19838); assay: LTEA_HepaRG_NFKB1: Life Technologies and Expression Analysis (LTEA) Assay for Nuclear Factor Kappa B Subunit 1 (NFKB1) using HepaRG (AID 2283521);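 further: differentiated human HepaRG liver cells in serum-free induction medium; TaqMan qRT-PCR transcript normalised to ACTB GAPDH and POLR2A housekeeping genes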
Summary of the method: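 HepaRG, 48 h exposure; 8-pt half-log series from 100 uM in 0.5% DMSO; duplicates. Readout: NFKB1 mRNA by qRT-PCR (Fluidigm arrays), housekeeping-normalized. Gain/loss fit vs DMSO baseline.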

[5] = read-out: Protein phosphatase 2A (PPP2R4), PTPA (gene 5524); assay: LTEA_HepaRG_PPP2R4: Life Technologies and Expression Analysis (LTEA) Assay for Protein phosphatase 2A (PPP2R4) using HepaRG (AID 2283522)
Summary of the method: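 HepaRG, 48 h exposure, 8-pt half-log series from 100 uM, 0.5% DMSO vehicle, duplicates. Readout: PPP2R4 mRNA, Fluidigm qRT-PCR, housekeeping-normalized. Bidirectional curve fit vs DMSO baseline.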

[6] = read-out: Phosphatase and tensin (PTEN), PTEN (gene 5728); assay: LTEA_HepaRG_PTEN: Life Technologies and Expression Analysis (LTEA) Assay for Phosphatase and tensin (PTEN) using HepaRG (AID 2283523)
Summary of the method: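 Expression of PTEN is quantified in the human liver line HepaRG following two days of dosing (top concentration 100 uM, half-log dilutions, 0.5% DMSO). Values derive from bidirectional curve fitting relative to DMSO controls.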

[7] = read-out: solute carrier (SLC22A1), SLC22A1 (gene 6580); assay: LTEA_HepaRG_SLC22A1: Life Technologies and Expression Analysis (LTEA) Assay for solute carrier (SLC22A1) using HepaRG (AID 2283524)
Summary of the method: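 Transcript induction or suppression of SLC22A1 in human HepaRG cultures is scored after 48 h chemical treatment, with DMSO (0.5%) as baseline for bidirectional fitting. Concentrations span eight half-log points topping at 100 uM.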

[8] = read-out: Pyruvate Dehydrogenase Kinase 4 (PDK4), PDK4 (gene 5166); assay: LTEA_HepaRG_PDK4: Life Technologies and Expression Analysis (LTEA) Assay for Pyruvate Dehydrogenase Kinase 4 (PDK4) using HepaRG (AID 2283525)
Summary of the method: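 Eight-point, half-log concentration series (max 100 uM, 0.5% DMSO) applied to differentiated HepaRG cells for 48 h in duplicate. Endpoint: PDK4 mRNA induction or repression by qRT-PCR against DMSO baseline.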

[9] = read-out: NAD(P)H dehydrogenase [quinone] 1 (NQO1), NQO1 (gene 1728); assay: LTEA_HepaRG_NQO1: Life Technologies and Expression Analysis (LTEA) Assay for NAD(P)H dehydrogenase [quinone] 1 (NQO1) using HepaRG (AID 2283526)
Summary of the method: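 qRT-PCR read-out (Fluidigm TaqMan), normalized to three housekeeping genes, after 48 h chemical exposure of HepaRG cells. Concentrations: eight points, top 100 uM, half-log steps, 0.5% DMSO vehicle. Gain or loss of signal fitted relative to DMSO.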

[10] = read-out: Nuclear factor erythroid 2-related factor 2 (Homo sapiens) (UniProt Q16236); assay: LTEA_HepaRG_NFE2L2: Life Technologies and Expression Analysis (LTEA) Assay for Nuclear factor erythroid 2-related factor 2 (NFE2L2) Transcription Factor using HepaRG (AID 2283527);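 further: TaqMan qRT-PCR transcript level normalised to ACTB GAPDH and POLR2A housekeeping genes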
Summary of the method: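 Human liver HepaRG line treated in duplicate for 48 h with an eight-point series topping at 100 uM. Gene expression of NFE2L2 by qRT-PCR, bidirectionally fitted against the vehicle control.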

[11] = read-out: succinate dehydrogenase complex iron sulfur subunit B (SDHB), SDHB (gene 6390); assay: LTEA_HepaRG_SDHB: Life Technologies and Expression Analysis (LTEA) Assay for succinate dehydrogenase complex iron sulfur subunit B (SDHB) using HepaRG (AID 2283528)
Summary of the method: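 Readout is SDHB transcript level by qRT-PCR, normalised to three housekeeping genes and fitted bidirectionally against 0.5% DMSO vehicle. Human HepaRG cells were treated for 48 h at up to 100 uM.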

[12] = read-out: Signal transducer and activator of transcription 3 (Homo sapiens) (UniProt P40763); assay: LTEA_HepaRG_STAT3: Life Technologies and Expression Analysis (LTEA) Assay for Signal transducer and activator of transcription (STAT3) using HepaRG (AID 2283529)
Summary of the method: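 In this transcriptional endpoint, HepaRG cultures receive test chemicals at up to 100 uM for 48 h, tested in duplicate. STAT3 mRNA is normalized to ACTB, GAPDH and POLR2A.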

[13] = read-out: solute carrier (SLCO1B1), SLCO1B1 (gene 10599); assay: LTEA_HepaRG_SLCO1B1: Life Technologies and Expression Analysis (LTEA) Assay for solute carrier (SLCO1B1) using HepaRG (AID 2283530)
Summary of the method: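 Human HepaRG cultures treated for 48 h with an eight-concentration half-log series topping at 100 uM; SLCO1B1 measured by qRT-PCR and fitted bidirectionally relative to DMSO.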

[14] = read-out: sulfotransferase 2A1 (SULT2A1), SULT2A1 (gene 6822); assay: LTEA_HepaRG_SULT2A1: Life Technologies and Expression Analysis (LTEA) Assay for sulfotransferase 2A1 (SULT2A1) using HepaRG (AID 2283531)
Summary of the method: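 Gene-expression endpoint in a human liver cell line: SULT2A1 mRNA change after 48 h chemical treatment, curves fitted in both directions relative to 0.5% DMSO vehicle. Concentrations spanned eight half-log steps from 100 uM.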

[15] = read-out: Transforming Growth Factor (TGFA), TGFA (gene 7039); assay: LTEA_HepaRG_TGFA: Life Technologies and Expression Analysis (LTEA) Assay for Transforming Growth Factor (TGFA) using HepaRG (AID 2283532)
Summary of the method: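 Gene expression of TGFA was quantified by qRT-PCR after human HepaRG cells were treated for 48 h with test chemicals (eight concentrations, highest 100 uM, 0.5% DMSO). Activity in either direction was fitted relative to DMSO.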

[16] = read-out: Transforming Growth Factor (TGFB1), TGFB1 (gene 7040); assay: LTEA_HepaRG_TGFB1: Life Technologies and Expression Analysis (LTEA) Assay for Transforming Growth Factor (TGFB1) Transporter using HepaRG (AID 2283533)
Summary of the method: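 Eight-point concentration-response (max 100 uM, half-log) in HepaRG under serum-free induction conditions, 48 h. TGFB1 mRNA by qRT-PCR, housekeeping-normalized.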

TIMP1, TIMP1 (gene 7076) = assay: LTEA_HepaRG_TIMP1: Life Technologies and Expression Analysis (LTEA) Assay for TIMP1 using HepaRG (AID 2283534);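 further: TaqMan qRT-PCR signal normalized to ACTB GAPDH and POLR2A housekeeping genes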
Summary of the method: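 TIMP1 induction or repression in HepaRG cells after 48 h chemical exposure (eight concentrations, highest 100 uM), assessed by normalized qRT-PCR with bidirectional fitting to DMSO controls.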

[17] = read-out: Tumor necrosis factor receptor 1 (TNFRSF1A), TNFRSF1A (gene 7132); assay: LTEA_HepaRG_TNFRSF1A: Life Technologies and Expression Analysis (LTEA) Assay for Tumor necrosis factor receptor 1 (TNFRSF1A) using HepaRG (AID 2283535)
Summary of the method: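 Assay uses 48 h chemical treatment of differentiated HepaRG monolayers, tested in duplicate at eight concentrations from 100 uM downward in 0.5% DMSO. mRNA is normalized to ACTB, GAPDH and POLR2A, with induction or suppression fitted relative to vehicle.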

[18] = read-out: Thyroid Hormone Responsive (THRSP), THRSP (gene 7069); assay: LTEA_HepaRG_THRSP: Life Technologies and Expression Analysis (LTEA) Assay for Thyroid Hormone Responsive (THRSP) using HepaRG (AID 2283536)
Summary of the method: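 Cell model: human HepaRG, approx. 100,000 cells/well, 0.5% DMSO vehicle. Exposure lasts 48 h; phenobarbital 1 mM serves as induction positive control. Gene expression is measured by qRT-PCR against three endogenous control genes.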

Measured: outcome

Sequence of Nuclear factor NF-kappa-B p105 subunit (Homo sapiens) (P19838 whole entry, looked up): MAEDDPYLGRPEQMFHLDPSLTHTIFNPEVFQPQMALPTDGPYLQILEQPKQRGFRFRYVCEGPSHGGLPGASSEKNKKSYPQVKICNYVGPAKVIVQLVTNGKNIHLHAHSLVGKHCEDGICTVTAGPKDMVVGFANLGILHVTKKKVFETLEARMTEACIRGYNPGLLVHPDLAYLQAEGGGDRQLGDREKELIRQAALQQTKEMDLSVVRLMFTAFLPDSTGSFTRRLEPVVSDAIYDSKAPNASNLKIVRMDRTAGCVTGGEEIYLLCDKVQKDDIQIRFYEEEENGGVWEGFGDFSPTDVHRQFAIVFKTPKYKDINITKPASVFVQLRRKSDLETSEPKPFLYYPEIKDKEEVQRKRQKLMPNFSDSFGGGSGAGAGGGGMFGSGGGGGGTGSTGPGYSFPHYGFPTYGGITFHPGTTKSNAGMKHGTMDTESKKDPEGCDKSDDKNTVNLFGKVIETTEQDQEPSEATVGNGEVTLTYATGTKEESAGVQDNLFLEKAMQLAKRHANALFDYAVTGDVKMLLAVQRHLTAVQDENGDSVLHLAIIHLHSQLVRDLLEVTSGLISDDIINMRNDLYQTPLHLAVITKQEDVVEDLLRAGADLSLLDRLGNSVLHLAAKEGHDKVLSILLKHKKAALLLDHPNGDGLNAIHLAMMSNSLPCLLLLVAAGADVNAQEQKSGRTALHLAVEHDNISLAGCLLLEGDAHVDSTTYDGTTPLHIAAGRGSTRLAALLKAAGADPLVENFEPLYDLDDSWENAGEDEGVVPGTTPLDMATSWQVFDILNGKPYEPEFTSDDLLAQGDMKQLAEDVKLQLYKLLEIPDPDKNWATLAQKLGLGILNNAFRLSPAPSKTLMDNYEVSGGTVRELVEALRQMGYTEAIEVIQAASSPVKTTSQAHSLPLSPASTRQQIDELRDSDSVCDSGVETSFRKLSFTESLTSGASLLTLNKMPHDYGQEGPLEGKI
Sequence of Signal transducer and activator of transcription 3 (Homo sapiens) (P40763 whole entry, looked up): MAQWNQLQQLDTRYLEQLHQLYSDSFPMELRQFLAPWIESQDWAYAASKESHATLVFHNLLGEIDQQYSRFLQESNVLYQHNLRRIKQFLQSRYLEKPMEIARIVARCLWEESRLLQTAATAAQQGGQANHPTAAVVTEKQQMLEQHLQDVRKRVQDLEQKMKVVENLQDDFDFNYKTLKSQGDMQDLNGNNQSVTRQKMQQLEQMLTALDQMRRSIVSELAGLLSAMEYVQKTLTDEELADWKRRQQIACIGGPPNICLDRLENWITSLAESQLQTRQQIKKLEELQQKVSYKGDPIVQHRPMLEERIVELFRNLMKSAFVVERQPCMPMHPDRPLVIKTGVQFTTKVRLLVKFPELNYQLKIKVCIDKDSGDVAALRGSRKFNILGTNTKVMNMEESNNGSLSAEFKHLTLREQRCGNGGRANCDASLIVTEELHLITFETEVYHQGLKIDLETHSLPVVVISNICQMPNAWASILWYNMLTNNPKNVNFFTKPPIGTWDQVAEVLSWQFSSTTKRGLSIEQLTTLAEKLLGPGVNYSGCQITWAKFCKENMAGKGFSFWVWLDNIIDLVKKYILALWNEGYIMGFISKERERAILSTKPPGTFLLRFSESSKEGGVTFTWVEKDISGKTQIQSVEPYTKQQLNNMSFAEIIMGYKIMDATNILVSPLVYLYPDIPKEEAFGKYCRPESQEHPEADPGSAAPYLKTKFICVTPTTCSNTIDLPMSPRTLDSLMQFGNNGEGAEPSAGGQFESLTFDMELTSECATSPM
Sequence of Nuclear factor erythroid 2-related factor 2 (Homo sapiens) (Q16236 whole entry, looked up): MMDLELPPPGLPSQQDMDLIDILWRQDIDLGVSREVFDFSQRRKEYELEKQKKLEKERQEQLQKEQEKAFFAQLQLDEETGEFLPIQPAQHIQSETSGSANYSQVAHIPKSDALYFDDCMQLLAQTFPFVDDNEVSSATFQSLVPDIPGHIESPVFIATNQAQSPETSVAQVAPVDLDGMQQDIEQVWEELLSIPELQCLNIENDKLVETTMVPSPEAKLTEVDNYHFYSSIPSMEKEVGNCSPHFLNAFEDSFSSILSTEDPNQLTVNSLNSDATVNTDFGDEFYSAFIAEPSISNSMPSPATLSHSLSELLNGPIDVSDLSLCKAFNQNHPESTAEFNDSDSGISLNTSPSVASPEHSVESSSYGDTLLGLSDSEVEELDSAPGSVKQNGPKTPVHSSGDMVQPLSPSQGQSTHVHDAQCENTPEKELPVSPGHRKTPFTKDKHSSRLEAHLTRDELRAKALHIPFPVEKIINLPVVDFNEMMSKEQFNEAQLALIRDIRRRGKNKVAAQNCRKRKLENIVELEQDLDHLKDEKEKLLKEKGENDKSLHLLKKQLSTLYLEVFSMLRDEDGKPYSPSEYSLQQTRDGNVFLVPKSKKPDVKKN

Cc1ccc2ncccc2c1
inactive: all assays above

Cc1ccc(C)c(O)c1C
inactive: all assays above

CCCCCCC(=O)OCC
inactive: all assays above
